This excerpt belongs to a sample that is enriched for hits.
MARV entry inh – blocks Marburg virus binding to or entry into cells; Marburg virus pseudotyped entry inhibition, cell reporter; Potency, µM (series often up to 37.8 µM), without a hit: top-dose activity change, negative = inhibition, most hits filed as inhibitors; actives 1.8% (n = 300,000); AID 540276; calls by dose curve; tested in HEK293 cells; further: potency means the concentration at half of the fitted maximal effect; on the % scale 0 is the no-effect control and ±100 the full control effect
Vaccinia Venus – vaccinia inhibition (Venus reporter); Vaccinia virus Venus reporter expression, fluorescence; Potency, µM (series often up to 36.5 µM), for the others: top-dose activity change, negative = inhibition, hits mostly inhibitors; actives 0.46% (n = 330,000); AID 720580; calls by dose curve; tested in A549 cells; further: potency means the concentration at half of the fitted maximal effect; on the % scale 0 is the no-effect control and ±100 the full control effect; nearly all actives have a fitted effect of over 30% in size
Vaccinia mCherry – vaccinia inhibition (mCherry reporter) | Vaccinia virus mCherry reporter infection, fluorescence | Potency, µM (highest dose often 36.5 µM), for the others: top-dose activity change, negative = inhibition, hits mostly inhibitors | actives 0.63% (n = 310,000); calls by dose curve; tested in A549 cells; further: potency means the concentration at half of the fitted maximal effect; on the % scale 0 is the no-effect control and ±100 the full control effect; nearly all actives have a fitted effect of over 35% in size
Shiga inhibitor – inhibitors of Shiga toxin in Vero cells. inhibition, % at 38.7 µM. Vero cells, Shiga toxin protein synthesis inhibition reporter. actives 9.2% (n = 290,000); in the data active means inhibition mostly above about 28%, no sharp cut-off; inactive means mostly below about 43%; further: 0% is about no effect
CHX counter – counter-screen for Shiga toxin inhibitors: cycloheximide protein synthesis inhibition | cell reporter, cycloheximide protein synthesis inhibition counterscreen | max response, % | actives 12% (n = 300,000) | AID 2314; in the data active means max response mostly above about 13%, no sharp cut-off; inactive means mostly below about 14%; further: read at 38.3 µM for the half of the compounds with a filed dose; 0% is about no effect
LASV entry inh – inhibitors of Lassa virus binding or cell entry; actives 1.2% (n = 300,000); Lassa virus pseudotype entry inhibition, cell reporter; Potency, µM (doses to about 37.9 µM), for inactives: at the top dose activity change, negative = inhibition, most hits filed as inhibitors; calls by dose curve; tested in HEK293 cells; further: potency means the concentration at half of the fitted maximal effect; on the % scale 0 is the no-effect control and ±100 the full control effect; nearly all actives have a fitted effect of over 50% in size
An asterisk follows results filed as active; i = inactive; ? = inconclusive; · = no result given; ! = repeats disagree; [ ] = remark or other dose.

SMILES | MARV entry inh | Vaccinia Venus | Vaccinia mCherry | Shiga inhibitor | CHX counter | LASV entry inh
CC(=O)c1cccc(OCc2cc(C(=O)NC3CCN(Cc4ccccc4)CC3)no2)c1 | · | · | · | -8.0 | -3.1 | ·
CCCCN(C)CCNC(=S)Nc1ccc2nc(N3CCN(CC)CC3)cc(C)c2c1 | ? | ? | ? | 8.4 | -2.4 | 7.08µM*
O=C(COc1ccccc1C(=O)OCC(=O)Nc1cccc2ccccc12)Nc1ccc(Br)cc1 | · | -22.7% | -2.6% | · | · | ·
CSc1nnc(CCNC(=O)c2ccc(-c3cccc(F)c3)cc2)n1-c1ccc(F)cc1 | · | -4.3% | -16.3% | · | · | ·
Fc1ccccc1/C=N/Nc1ccc(Cl)nn1 | · | · | · | 37.7* | 10.1 | ·
CCN(CC)C(=O)Cn1cc(C(=O)C(=O)N2CCN(Cc3ccc4c(c3)OCO4)CC2)c2ccccc21 | -8.9% | -14.9% | -28.6% | -7.2 | -4.1 | -4.5%
O=C(NNC(=S)Nc1ccccc1)c1cccc(Br)c1 | 17.6% | -0.5% | -12.5% | 32.9 | 26.2* | ?
c1ccc(Oc2ccc(-c3ccn[nH]3)cc2)cc1 | ? | -15.5% | -22.2% | 69.0* | 36.6* | 1.4%
Cc1ccc(NC(=O)C2COc3ccccc3O2)cc1C (centres undefined) | 4.2% | -19.5% | -3.3% | · | 25.7* | 3.4%
Cc1ccnc(NC(c2ccccc2F)c2ccc3cccnc3c2O)c1 (centres undefined) | ? | ? | 15.8µM* | · | · | ?
O=C(NC1CCN(C(=O)N2c3ccccc3Sc3ccccc32)CC1)c1ccco1 | ? | -17.1% | -12.9% | -8.9 | -3.2 | ?
CCCc1ccc(OCc2ccc(C(=O)N/N=C/c3cccnc3)o2)cc1 | · | · | · | 109.6* | 68.4* | ·
O=C(/C=C/c1cccnc1)c1ccc(F)c(F)c1 | 7.08µM* | -15.3% | -13.4% | 15.6 | -2.7 | 12.4%[46.1 µM]
CC(=O)NCCC(=O)Nc1sc2c(c1-c1nc3ccccc3[nH]1)CCCC2 | -6.0% | -22.7% | -14.7%[1.46 µM] | 9.3 | 11.2 | -16.8%
CCN(CC)/N=N/C1=C2C(C)=CC(C)=NC2N=N1 (centres undefined) | 10.5% | · | · | · | · | ·
O=C(CSC1=NNC(c2ccccn2)S1)Nc1ccc(C(F)(F)F)cc1 (centres undefined) | ? | ? | ? | 37.9* | 23.3* | ?
O=c1c2ccccc2cnn1-c1nc2ccccc2s1 | -3.9% | · | · | · | · | ·
Cc1cc(C)cc(-c2nc(-c3ccncc3)no2)c1 | · | -20.7% | -0.2% | 64.8 | 11.0* | ·
Cc1cc(C)nc(NC(=O)c2ccccc2O)n1 | · | · | · | 5.2 | 4.1 | ·
c1csc(C2Nc3ccccc3-c3nc4ccccc4n32)c1 (centres undefined) | ? | -15.0% | -18.9% | 123.6* | 51.8* | -18.5%
CSc1nsc(SCC(=O)Nc2ccc(C(C)=O)cc2)n1 | 3.1% | · | · | 71.8* | 47.5* | 10.9%
COc1ccc(CC(=O)Nc2cc(Cl)ccc2O)cc1 | -7.0% | -13.6% | -0.9% | 7.7 | 10.9* | 25.1%
Cc1ccc(CN=c2c([N+](=O)[O-])nn(-c3ccc(Cl)cc3)n2O)cc1 | · | · | · | 33.5 | 43.7* | ·
COC(=O)c1cc(OC)c(OC)cc1NC(=O)c1ccc(Br)o1 | 12.7% | 0.0% | · | · | · | -8.8%
CC(OC(=O)c1snc(C(=O)NC2CCCCC2)c1N)C(=O)NC(C)(C)C (centres undefined) | ? | -10.9% | -23.8% | 3.9 | -1.8 | ?
SMILES | MARV entry inh | Vaccinia Venus | Vaccinia mCherry | Shiga inhibitor | CHX counter | LASV entry inh
Cc1ccc(CN2CCc3nnc(C(NS(C)(=O)=O)C(C)C)n3CC2)cc1C (centres undefined) | · | -15.4% | -23.7% | · | · | ·
CC(=O)Nc1ccc(/C=C/c2nc(-c3ccccc3O)n[nH]2)cc1 | · | ? | i | 56.9* | 47.8* | ·
CCOc1ccc(NC(=O)c2ccccn2)cc1 | 0.316µM* | -5.4% | i | -15.2 | 7.5 | 0.282µM*
Cc1cc(/C=N/NC(=O)c2ccccc2F)c(C)n1-c1ccccc1 | · | · | · | 67.3* | 25.4* | ·
CC(C)Cn1cc(NC(=O)NCc2cccc(Cl)c2)c2ccccc2c1=O | · | 7.4% | 2.8% | · | · | 11.4%[46.1 µM]
Cc1nc(N2CCN(c3ccccn3)CC2)c2c(C)c(C(=O)Nc3ccc(Br)cc3C)sc2n1 | · | · | · | 17.8 | -1.8 | ·
O=C(NCc1ccccn1)c1nc(Cn2ccc([N+](=O)[O-])n2)no1 | 1.8%[46.1 µM] | -4.1% | -1.9% | -4.2 | -1.8 | ?
COc1ccc(C(=O)NCCN2C(=O)S/C(=C\c3cccnc3)C2=O)cc1[N+](=O)[O-] | -1.8%[46.1 µM] | -19.5% | i | 43.0* | 24.6* | 3.7%[46.1 µM]
C=CCn1c(O)c(C(C)=Nc2ccc(N(CC)CC)cc2)c(=O)[nH]c1=O | -18.0% | · | · | -11.0 | -2.2 | ?
CCCCNC(=O)c1sc2ncnc(NCC3CCCO3)c2c1C (centres undefined) | · | 3.4% | -7.1% | · | · | ·
Cc1ccc(C(=O)COC(=O)CCC(=O)Nc2ccc(Oc3ccccc3)cc2)cc1C | -2.9%[46.1 µM] | -10.7% | -9.5% | · | · | 13.0%[46.1 µM]
CC(=O)Cn1ncc(N(C)Cc2ccccc2)c(Cl)c1=O | ? | -7.0% | -10.4% | 63.7* | 47.8* | -9.8%[46.1 µM]
C#Cc1cccc(C(=O)N2CCCC(CCC(=O)NCc3ccccc3F)C2)c1 (centres undefined) | -1.8% | -11.0% | -23.7% | · | · | -13.9%
COc1ccc(OC)c(C2C=C(c3ccc(C)c(C)c3)Nc3nnnn32)c1 (centres undefined) | ? | ? | · | -10.6 | -1.0 | 5.01µM*
CC(C)c1ccc(C(=O)NCCCNC(=O)c2cnccn2)cc1 | -0.1%[46.1 µM] | 13.8% | -8.4% | 2.5 | -0.4 | 8.0%[46.1 µM]
O=C(CSc1nnnn1-c1ccc2c(c1)OCCO2)c1cccc2c1OCCO2 | 8.1% | -5.4% | -8.8% | 64.7 | 32.6* | 14.9%
CCOc1ccc(OCC)c(-n2cnnn2)c1 | 9.1%[46.1 µM] | -0.7% | 6.9% | · | · | -8.9%[46.1 µM]
Nc1n[nH]c(N)c1N=Nc1cccc(F)c1 | 12.4% | -0.2% | -6.7% | 34.4* | 15.9 | 0.9%
O=C(O)c1cccc(COc2ccc(CO)cc2Cl)c1 | ? | -9.6% | i | -4.6 | 6.4 | 0.291µM*
O=C(OCc1nnc(-c2ccc(Br)cc2)o1)c1ccco1 | 11.9% | -2.9% | i | 39.5 | 27.9* | 4.0%
C=C1c2ccccc2O[C@H](C(=O)OCC)[C@@H]1C1CCCCC1 (tested in a mixture with another compound) | · | · | · | i | 7.3 | ·
C/C(=N/NC(=O)c1ccc(Br)o1)C(C)C | ? | -17.1% | -1.1% | 79.3* | 30.5* | ?
C#CCCCO/N=C1\C[C@@H](O)[C@@H](O)[C@@H]2[C@@H]3C(=O)N(c4ccc(F)cc4F)C(=O)[C@@H]3CC[C@@H]12 | -8.0%[14.2 µM] | · | · | · | · | ·
Cc1ccc(CNC(=O)c2cc(-c3ccc(Cl)cc3)on2)cc1 | 5.4%[46.1 µM] | -3.1% | -10.4% | · | · | -1.2%[46.1 µM]
CCOCCc1nnc(NC(=O)c2cccc(F)c2)s1 | ? | -16.6% | -14.3% | 40.9* | 20.1* | 18.9%
CC(NC(=O)c1ccc(CSc2nc3ccncc3n2Cc2ccc(F)cc2)cc1)c1ccccc1 (centres undefined) | ? | -29.7% | ? | · | · | -19.6%[46.1 µM]
Cc1cc(Cl)ccc1OCC(=O)NCC1Cc2cc(-c3cnccn3)ccc2O1 (centres undefined) | · | -19.3% | -29.5% | · | · | ·
Cc1cccc(NS(=O)(=O)c2ccc(C)c(C(=O)OCC(=O)Nc3cc(C)on3)c2)c1 | ? | 9.5% | 22.4µM* | -33.1 | -2.7 | 4.47µM*
O=S(=O)(c1ccc(Cl)cc1)N1CCN(Cc2ccc(O)c3ncccc23)CC1 | 12.6µM* | ? | ? | 10.0 | 16.4 | ?
